A short description of test [1]: inhibitors of TNFa-induced NFkB p65 translocation, primary screen, imaging, HUVEC, MLSMR starter and 10KST1 sets (AID 438;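 active means inhibition above 20% together with a positive visual image hit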;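 further: compound added about 3h40 before a 20 min TNFalpha stimulation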;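 on inhibition: signal is the nuclear over cytoplasmic p65 intensity ratio per well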). As to conditions: HUVEC TNFa-induced p65 nuclear translocation; cell count: measured here: nuclei count (cytotoxicity indicator), at 2.08 µM unless noted; inhibition: at 2 µM, stronger effect = higher value unless noted.
The nature of test [2]: reduction of polyQ htt aggregates in cells – imaging, exon1htt(103Q)mCFP cells, high-content imaging, primary screen (AID 483;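 active means visual image review flags a hit and inhibition of aggregation exceeds 20%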;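 further: compound exposure lasted 3 days before fixation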;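 on nuclei count: percent of the per-plate median nuclei count of sample wells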). As to conditions: exon1htt(103Q)mCFP cell line, aggregate imaging, at 2 µM; inhibition of aggregation: stronger effect = higher value; nuclei count: measured here: cell count, toxicity.
Test [3] can be described thus: endothelial E-selectin expression blockers – imaging, HUVEC, immunofluorescence, MLSMR starter and 10KST1 sets, primary screen (AID 487;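 active means visually confirmed hit in the image check and inhibition above 20%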;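 on inhibition: signal is fraction of cell area covered by stained E-selectin grains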;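 on nuclei count: 100% = median nuclei count of all wells on the same plate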). As to conditions: HUVEC TNFalpha-induced E-selectin immunofluorescence imaging, at 2 µM; inhibition: stronger effect = higher value; nuclei count: measured here: cell number, toxicity.
Test [4] in a line: Primary imaging screen for DUSP6 inhibitors that restore phospho-Erk in transfected HeLa cells, chemical complementation (AID 609;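 active means compounds giving at least 50% inhibition in the cell-based MKP-3 phosphatase rescue imaging test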;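 on inhibition: phospho-Erk level distribution per well compared with pooled transfected vehicle control wells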). As to conditions: HeLa MKP-3 transfected, phospho-Erk imaging KS statistic, at 10 µM.
Test [5] addresses Dual specificity protein phosphatase 6 (Homo sapiens) (UniProt Q16828). Described as above. Conditions: HeLa MKP-3 transfected, phospho-Erk imaging KS statistic, at 10 µM, stronger effect = higher value.
Test [6] concerns the target Voltage-gated potassium channel subunit beta-2 (Rattus norvegicus) (UniProt P62483). Description: inhibitors of rat Kvbeta2 reductase activity – biochemical, NADPH fluorescence, primary screen (AID 622;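 active means fluorescence slope higher than the sample average by over 3 SD, cut at about -0.22 in these data, passing the limit was not always enough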;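 further: slope of raw intensity against log time taken from 70 to 1610 s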). As to conditions: recombinant KvBeta, 4-cyanobenzaldehyde reduction, at 10 µM, stronger effect = higher value.
Test [7] has the same target. Description: enhancers of rat Kvbeta2 NADPH turnover – biochemical, NADPH fluorescence, primary screen (AID 623;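 active means NADPH fluorescence slope more negative than the mean of all samples by about 3 SD, 99.7% confidence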;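 further: fluorescence intensity change per second fitted from 20 to 320 s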). As to conditions: Recombinant KvBeta, NADPH fluorescence decrease slope, 10 min; at 10 µM; stronger effect = lower value.
In test [8] the target is Alpha-2C adrenergic receptor (Homo sapiens) (UniProt P18825). Briefly: compounds altering alpha2C-coupled GIRK flux – cell-based, HEK293 alpha2C/GIRK1/2, thallium flux, primary screen (AID 624;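 active means fluorescence slope after compound addition differing from the mean of all screened samples at 99.7% confidence, in either direction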;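 further: slope of fluorescence ratio to pre-addition baseline per second over 15 to 24 s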). Conditions: thallium flux BTC fluorescence, at 10 µM, actives lie on both sides.
Alpha-2C adrenergic receptor (Homo sapiens), sequence (P18825 whole entry, looked up): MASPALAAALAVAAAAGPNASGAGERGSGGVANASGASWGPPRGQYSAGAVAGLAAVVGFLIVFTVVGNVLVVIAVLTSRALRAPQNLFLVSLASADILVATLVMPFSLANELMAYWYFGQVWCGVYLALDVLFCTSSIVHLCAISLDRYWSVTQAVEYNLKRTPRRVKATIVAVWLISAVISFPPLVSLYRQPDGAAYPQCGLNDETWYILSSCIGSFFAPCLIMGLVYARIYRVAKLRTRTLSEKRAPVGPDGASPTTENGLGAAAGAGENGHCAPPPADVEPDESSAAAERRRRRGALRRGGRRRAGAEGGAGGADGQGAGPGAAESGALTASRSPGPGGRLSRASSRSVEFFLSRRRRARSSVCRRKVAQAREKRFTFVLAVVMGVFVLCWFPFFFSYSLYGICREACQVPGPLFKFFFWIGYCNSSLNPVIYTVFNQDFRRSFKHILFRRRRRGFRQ
The nature of test [9]: inhibitors of larval lipid processing in zebrafish, primary screen, whole organism, PED6 fluorescence, gall bladder and intestine (AID 686;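 active means a full or partial loss of lipid-probe fluorescence in the fish gall bladder, intestine or both, judged by eye; inactive means no fluorescence loss, or compound toxic to the fish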;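 further: larvae 5 to 7 days old with five fish per well; signal comes from phospholipase A2 cleavage of quenched PED6 carried via bile; overnight exposure to compound and PED6 before scoring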). Conditions: Zebrafish larvae PED6 lipid processing, fluorescence scoring.
Test [10] can be described thus: loss of swimming-algae plug formation – whole organism, Chlamydomonas reinhardtii, WT vs cilia-less mutant, absorbance, 96-well, primary screen (AID 463189).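 Further: 0% = wild type cc124 cells in DMSO and 100% = ciliumless bld1 mutant cells.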 As to conditions: Chlamydomonas reinhardtii gravitaxis, OD600 absorbance, 2 days; at 10 µM; stronger effect = higher value.
The nature of test [11]: blockers of RIG-like receptor reporter activation – cell-based, Sendai virus stimulus, luciferase, 10K MLSCN set, TLR/RLR signaling modifier project, primary screen (AID 602276;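 active means inhibition at or above 50% at 10 µM; inactive means inhibition below 50%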;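 further: firefly luciferase from ISG56 promoter only with Renilla not read in this screen; 0% = Sendai virus plus DMSO and 100% = medium plus DMSO without virus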). As to conditions: HEK293 RL24 IRF3 luciferase reporter, at 10 µM, stronger effect = higher value.
Test [12] can be described thus: TLR3 IRF3 reporter activation blockers – cell-based, poly I:C stimulus, luciferase, 10K MLSCN set, primary screen (AID 602277;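 active means inhibition of the reporter signal at or above 50%; inactive means inhibition below 50%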). As to conditions: HEK293-TLR3 RL24 IRF3 luciferase reporter, at 10 µM, stronger effect = higher value.
For test [13], the target named is Muscarinic acetylcholine receptor M4 (Homo sapiens) (UniProt P08173). Description: M4-linked GIRK flux change, two-sided – cell-based, HEK293 M4/GIRK, thallium flux, BTC-AM, M4 allosteric agonist project, primary screen (AID 625;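 active means fluorescence slope after compound addition differing from the mean of all tested samples at 99.7% confidence, mostly higher but some lower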;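 further: thallium influx through GIRK channels coupled to M4 in HEK293 cells with BTC-AM dye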). Conditions: at 10 µM, actives lie on both sides.
Muscarinic acetylcholine receptor M4 (Homo sapiens), sequence (P08173 whole entry, looked up): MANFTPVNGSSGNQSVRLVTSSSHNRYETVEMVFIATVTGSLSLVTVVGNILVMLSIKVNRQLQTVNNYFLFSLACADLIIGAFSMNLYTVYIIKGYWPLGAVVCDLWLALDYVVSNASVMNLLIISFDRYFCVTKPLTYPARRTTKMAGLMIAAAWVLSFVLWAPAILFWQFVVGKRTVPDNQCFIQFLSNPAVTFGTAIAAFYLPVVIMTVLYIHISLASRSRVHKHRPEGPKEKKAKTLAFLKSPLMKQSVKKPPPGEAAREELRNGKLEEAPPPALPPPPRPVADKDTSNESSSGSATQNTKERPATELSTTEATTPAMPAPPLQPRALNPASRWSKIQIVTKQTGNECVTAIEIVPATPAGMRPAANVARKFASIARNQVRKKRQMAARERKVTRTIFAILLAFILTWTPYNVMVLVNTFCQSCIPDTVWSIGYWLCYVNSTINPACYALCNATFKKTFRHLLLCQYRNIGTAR
[14] abbreviates: measured here: cell density z-score.
[15] abbreviates: measured here: nuclear c-Myc green intensity z-score.
[16] abbreviates: measured here: nuclear pErk red intensity z-score, stronger effect = higher value.

Several values for one entry are separate records, joined by “and”; a condition that tells them apart may be missing. Identical values can stand only once. Activity calls are given as the source filed them.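 How the source made its calls, unless noted: active means inhibition at or above 50% relative to wild type and mutant plate controls; inactive means inhibition below 50%.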

As a reminder, the inhibition is the drop in the measured response relative to a control, in per cent.

Dual specificity protein phosphatase 6 (Homo sapiens), sequence (Q16828 whole entry, looked up): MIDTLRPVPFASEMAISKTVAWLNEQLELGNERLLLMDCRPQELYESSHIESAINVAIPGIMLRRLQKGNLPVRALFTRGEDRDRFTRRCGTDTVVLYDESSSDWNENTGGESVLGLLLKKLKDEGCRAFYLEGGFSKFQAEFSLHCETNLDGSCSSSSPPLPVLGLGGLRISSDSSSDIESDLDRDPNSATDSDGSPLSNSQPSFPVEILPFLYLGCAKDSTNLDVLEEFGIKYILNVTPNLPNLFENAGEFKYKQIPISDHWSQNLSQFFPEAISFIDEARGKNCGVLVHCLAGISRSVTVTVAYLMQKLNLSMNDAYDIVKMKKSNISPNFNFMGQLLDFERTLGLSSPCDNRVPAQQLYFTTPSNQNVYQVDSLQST
Voltage-gated potassium channel subunit beta-2 (Rattus norvegicus), sequence (P62483 whole entry, looked up): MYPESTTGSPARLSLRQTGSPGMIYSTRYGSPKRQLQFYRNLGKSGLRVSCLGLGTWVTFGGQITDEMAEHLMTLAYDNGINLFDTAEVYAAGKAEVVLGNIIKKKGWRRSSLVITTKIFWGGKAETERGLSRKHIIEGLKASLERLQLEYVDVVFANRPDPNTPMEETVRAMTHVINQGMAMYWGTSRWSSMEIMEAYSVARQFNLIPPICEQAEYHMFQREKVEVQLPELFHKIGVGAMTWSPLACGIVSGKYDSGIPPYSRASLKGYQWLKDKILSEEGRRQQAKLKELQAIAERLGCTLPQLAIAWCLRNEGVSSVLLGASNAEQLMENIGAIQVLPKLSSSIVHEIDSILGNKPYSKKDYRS

In the case of `CC(=O)[C@H]1CC[C@H]2[C@@H]3CC[C@H]4C[C@H](O)CC[C@]4(C)[C@H]3C(=O)C[C@]12C`, in test [1], the cell count is 549. Further, the inhibition in [1] is -11.5% (inactive); in test [3], -98.9% (inactive); in test [5], -6.41% (inactive); in [10], 5.76% (inactive) and -1.15% (inactive); in test [11], 10.2% (inactive); in test [12], 20.7% (inactive). Moreover, the inhibition of aggregation in [2] is 17.3% (inactive). For the same compound, the nuclei count in test [2] was 94.7%; in test [3] it was 100%. Also, the z-score in test [4] (setting [14]) was -1.19; in [4] (setting [15]), -0.45; in test [4] (setting [16]), 1.1. Further, in test [6], the fluorescence slope is -0.534 (inactive). Further, in test [7], the NADPH fluorescence slope is -4.5e-05 (inactive). Besides, the slope in test [8] is 0.00562 (inactive). Further, the compound was classed as inactive in test [9].

With `CC(C)[C@@]1(NC(=O)[C@@H]2C[C@@H]3c4cccc5[nH]cc(c45)C[C@H]3N(C)C2)O[C@@]2(O)[C@@H]3CCCN3C(=O)[C@H](Cc3ccccc3)N2C1=O`, the cell count in test [1] was 640. Besides, the inhibition in [1] is 11.1% (inactive); in test [3], -79.8% (inactive); in test [5], -0.828% (inactive); in test [10], -5.54% (inactive) and 15.7% (inactive); in test [11], 3.2% (inactive); in test [12] it was 36.1% (inactive). Besides, the inhibition of aggregation in test [2] is 20.4% (inactive). For the same compound, the nuclei count in test [2] is 90.4%; in test [3] it was 113%. The z-score in [4] (setting [14]) is -0.842; in [4] (setting [15]), -0.876; in test [4] (setting [16]), 1.64. Also, the fluorescence slope in test [6] was -0.47 (inactive). Also, the NADPH fluorescence slope in test [7] is -3.7e-05 (inactive). Also, the slope in [8] was 0.00471 (inactive).

Compound `CC(NC(C)(C)C)C(=O)c1cccc(Cl)c1` (centres undefined) yielded a cell count in test [1] of 651. For the same compound, the inhibition in [1] is -1.3% (inactive); in [3] it was -75.7% (inactive); in test [5], 12.4% (inactive); in test [10] it was -4.32% (inactive) and 13.4% (inactive); in test [11] it was 11.7% (inactive); in test [12], 29.6% (inactive). In addition, the inhibition of aggregation in test [2] was 4% (inactive). In addition, the nuclei count in test [2] was found to be 102%; in test [3] it was 132%. The z-score was -0.59 in test [4] (setting [14]), 0.546 in test [4] (setting [15]) and -0.888 in [4] (setting [16]). Further, the fluorescence slope in test [6] was -0.447 (inactive). The NADPH fluorescence slope in [7] was -3.7e-05 (inactive). Also, the slope in test [8] was 0.00462 (inactive). Moreover, the outcome in test [9] was inactive.

`C[C@H]1OC[C@@H](C[N+](C)(C)C)O1` displayed a cell count in [1] of 534. The inhibition in [1] was -2.2% (inactive); in [3], -83.7% (inactive); in test [5], 16.8% (inactive); in test [10], -2.33% (inactive) and 9.97% (inactive); in [11], 1.89% (inactive); in test [12] it was 50.9% (active). Besides, the inhibition of aggregation in test [2] is 21% (inactive). The nuclei count in test [2] worked out at 93.2%; in test [3], 112%. The z-score in test [4] (setting [14]) was 0.485; in test [4] (setting [15]), 0.998; in [4] (setting [16]), -0.857. In test [6], the fluorescence slope was -0.458 (inactive). In test [7], the NADPH fluorescence slope was -5.9e-05 (inactive). Also, the slope in [8] was 0.0176 (active). Moreover, in test [9], the compound was called inactive.

In the case of `Nc1ccc(C2(c3ccc(N)cc3)CN3CCC2CC3)cc1`, the cell count in test [1] is 688. Also, the inhibition was -0.7% (inactive) in [1]; -49.8% (inactive) in test [3]; 1.12% (inactive) in test [5]; 8.44% (inactive) in test [10]; 2.43% (inactive) in [11]; 13.5% (inactive) in [12]. Further, in test [2], the inhibition of aggregation was 1.5% (inactive). The nuclei count stood at 104% in test [2] and 138% in [3]. Further, the z-score is -0.8 in [4] (setting [14]), 0.409 in test [4] (setting [15]) and -0.625 in test [4] (setting [16]). Moreover, the fluorescence slope in [6] is -0.502 (inactive); in [13], 0.00533 (inactive). The NADPH fluorescence slope in test [7] is -3e-05 (inactive). In addition, in test [8], the slope is 0.00562 (inactive). Besides, the result in [9] was inactive.

In the case of `CC(C)[C@H]1C(=O)N2CCC[C@H]2[C@]2(O)O[C@](NC(=O)[C@@H]3C=C4c5cccc6[nH]cc(c56)C[C@H]4N(C)C3)(C(C)C)C(=O)N12`, the cell count in [1] turned out to be 501. The inhibition in [1] is 1.6% (inactive); in [3] it was -84.6% (inactive); in test [5], 3.59% (inactive); in test [10] it was 13.5% (inactive); in [11], 10.2% (inactive); in test [12] it was 18.2% (inactive). The inhibition of aggregation in test [2] is -14% (inactive). The nuclei count is 110% in test [2] and 122% in test [3]. The z-score in test [4] (setting [14]) was -1.33; in [4] (setting [15]), -1; in test [4] (setting [16]), 0.393. The fluorescence slope in test [6] was -0.451 (inactive). The NADPH fluorescence slope in [7] is -1.8e-05 (inactive). Besides, the slope in [8] was 0.0044 (inactive).

Compound `CN(C)[C@@H]1C(=O)C(C(N)=O)=C(O)[C@@]2(O)C(=O)C3=C(O)c4c(O)ccc(Cl)c4[C@@](C)(O)C3C[C@@H]12` (some centres undefined) had a cell count in [1] of 634. For the same compound, the inhibition in [1] is -1.6% (inactive); in [3], -43.7% (inactive); in test [5], 21.2% (inactive); in [10], 51.9% (active); in test [11], 23% (inactive); in [12], 44.9% (inactive). The inhibition of aggregation in [2] is 76.3% (active). Besides, the nuclei count was 102% in [2] and 123% in test [3]. The z-score in [4] (setting [14]) is -1.02; in test [4] (setting [15]), 0.954; in test [4] (setting [16]), -0.997. Also, the fluorescence slope in test [6] is -0.468 (inactive). The NADPH fluorescence slope in [7] is -6.5e-07 (inactive). In addition, the slope in test [8] was 0.00588 (inactive). Further, the outcome in [9] was inactive.

On to `C[C@H]1CCCC(=O)CCCCCc2cc(O)cc(O)c2C(=O)O1`, for which the cell count in test [1] amounted to 593. Besides, the inhibition was -6.9% (inactive) in test [1]; -84.5% (inactive) in [3]; 29.1% (inactive) in test [5]; -7.02% (inactive) in test [10]; -0.827% (inactive) in test [11]; 16.9% (inactive) in test [12]. For the same compound, the inhibition of aggregation in [2] is 2.6% (inactive). In addition, the nuclei count in test [2] worked out at 82.4%; in test [3] it was 116%. Further, the z-score in test [4] (setting [14]) is 1.09; in test [4] (setting [15]), -0.366; in [4] (setting [16]), -0.0362. The fluorescence slope in [6] is -0.439 (inactive). For the same compound, the NADPH fluorescence slope in test [7] is 2.4e-05 (inactive). The slope in [8] is 0.00367 (inactive). The compound was classed as inactive in test [9].

For the compound `CN1CCC(OC(=O)C2c3ccccc3Oc3ccccc32)CC1`, the cell count in test [1] is 593. The inhibition in [1] is -3.3% (inactive); in [3], -38.4% (inactive); in test [5], -3.5% (inactive); in test [10] it was 11.4% (inactive); in test [11] it was 7.89% (inactive); in [12] it was 12.3% (inactive). The inhibition of aggregation in [2] is -33.4% (inactive). Besides, the nuclei count stood at 104% in test [2] and 143% in test [3]. Besides, the z-score in [4] (setting [14]) is -1.82; in test [4] (setting [15]), 0.811; in test [4] (setting [16]) it was -0.439. The fluorescence slope in test [6] is -0.316 (inactive). The NADPH fluorescence slope in test [7] was 1.2e-05 (inactive). Further, the slope in test [8] is 0.0042 (inactive). The outcome in test [9] was inactive.

On to `O=c1[nH]c(=O)n(Cc2ccco2)c(O)c1C=NCCCn1ccnc1`, for which the cell count in test [1] amounted to 506. Besides, the inhibition in [1] was -1.7% (inactive); in test [3], -104% (inactive); in test [5], -0.584% (inactive); in [10], 14.1% (inactive); in test [11], 8.16% (inactive); in test [12], 21.1% (inactive). Moreover, in test [2], the inhibition of aggregation was 4.4% (inactive). The nuclei count in [2] was 89.9%; in test [3], 123%. Further, the z-score in test [4] (setting [14]) was 0.638; in [4] (setting [15]), -0.867; in test [4] (setting [16]) it was 0.884. The fluorescence slope in [6] was -0.334 (inactive). Further, in [7], the NADPH fluorescence slope is -2.4e-05 (inactive). In addition, the slope in test [8] was 0.00606 (inactive). For the same compound, the compound was classed as inactive in test [9].

(Values after PubChem BioAssay.)
